Screening results as filed in PubChem.
Hits are enriched below; roughly 21% of the tested compounds scored in any of these assays.
DT40 TDP1 no CPT – qHTS for Inhibitors of human tyrosyl-DNA phosphodiesterase 1 (TDP1): qHTS in cells in absence of CPT. actives 15% (n = 420,000). DT40 Tdp1-/- hTDP1 cells, no CPT, ATP luminescence, 48 h. Potency, µM (doses to about 46.2 µM), most hits filed as inhibitors; also: nearly all actives have a fitted effect of over 55% in size
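DT40 Tdp1-/-;hTDP1 cells, no CPT (DMSO vehicle only), 400 cells/well; compounds pin-transferred; ≥48 hr, 37 °C; CellTiter-Glo 30 min RT dark, luminescence read.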
RORgamma inh – inhibitors of mouse ROR gamma transcriptional activity. actives 5.4% (n = 310,000). AID 2551. Drosophila S2 Gal4-RORgamma UAS-luciferase reporter, 20 h. Potency, µM (doses to about 53.6 µM), usual class: inhibitors; also: nearly all actives have a fitted effect of over 60% in size
Target sequence (P51450 whole entry, looked up, the tested form may be a part): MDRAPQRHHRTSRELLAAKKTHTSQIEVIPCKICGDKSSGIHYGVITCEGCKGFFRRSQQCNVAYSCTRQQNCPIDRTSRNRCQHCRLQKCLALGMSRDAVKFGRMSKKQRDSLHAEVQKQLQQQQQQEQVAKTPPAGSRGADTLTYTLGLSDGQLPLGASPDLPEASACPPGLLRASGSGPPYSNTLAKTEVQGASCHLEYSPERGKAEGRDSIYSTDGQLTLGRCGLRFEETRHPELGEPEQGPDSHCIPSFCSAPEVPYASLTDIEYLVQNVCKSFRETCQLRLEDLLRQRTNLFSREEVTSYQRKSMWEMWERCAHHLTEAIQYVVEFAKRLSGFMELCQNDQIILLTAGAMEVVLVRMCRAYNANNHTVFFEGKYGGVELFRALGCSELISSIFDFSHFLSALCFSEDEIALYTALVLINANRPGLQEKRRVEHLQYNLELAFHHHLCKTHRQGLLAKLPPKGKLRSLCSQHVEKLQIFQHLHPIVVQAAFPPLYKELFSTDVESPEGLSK
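A Gal4/UAS one-hybrid system in insect cells: metallothionein-promoter Gal4–ROR gamma fusion plus Photinus luciferase reporter. Copper sulfate 700 uM final, 20 hr ambient incubation, luminescent detection after 10 min with reagent.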
ELG1 DNA repair – ELG1-dependent DNA repair inhibition; HEK293T ELG1-luciferase reporter, luminescence, 16 h; DNA damage induced by 5-fluorouridine; Potency, µM (top dose mostly 46.1 µM), hits mostly inhibitors; actives 2.3% (n = 330,000); AID 504467; also: nearly all actives have a fitted effect of over 55% in size
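Reporter activity after DNA damage by 5-fluorouridine is monitored. Compound-treated cells incubate 16 hr at 37 °C, then ONE-Glo is added for 30 min before luminescence reading.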
VP16 counter – counter-screen for ROR gamma inhibitors: Gal4-VP16 reporter. Drosophila S2 Gal4-VP16 UAS-luciferase, luminescence, 20 h. Potency, µM (top dose mostly 53.6 µM), most hits filed as inhibitors. actives 3.5% (n = 310,000). AID 2546;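 also: Gal4-VP16 expression switched on by copper sulfate through the metallothionein promoter; nearly all actives have a fitted effect of over 50% in size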
TDP1 cell CPT – growth inhibition of DT40 Tdp1-/-;hTDP1 cells with camptothecin (screen for TDP1 inhibitors) | actives 12% (n = 420,000) | AID 686979 | chicken DT40 Tdp1-/-;hTDP1 cells + 20 nM CPT, ATP luminescence, 48 h | Potency, µM (titrated, usually from 46.2 µM), actives largely listed as inhibitors; also: nearly all actives have a fitted effect of over 55% in size
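Chicken DT40 Tdp1-/- cells complemented with human TDP1, 400 cells/well, exposed to compounds plus 20 nM camptothecin for at least 48 h at 37 C; viability read as ATP content by CellTiter-Glo luminescence.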
IL1B secr inh – blocks inflammasome-driven IL-1 beta release; THP-1 LPS/ATP IL-1B secretion, AlphaLISA, 16 h; stronger effect = lower value; actives 4.7% (n = 360,000); activity change, % at 57.5 µM; AID 743279; in the data active = activity change below about -50%; inconclusive = mostly about -30% to -49%
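Secreted IL-1B measured by AlphaLISA bead assay after 16 h compound exposure of THP-1 cells; compounds (final up to 57.5 uM) added 1 h before LPS (250 ng/mL) and ATP (1.25 mM) stimulation; lower signal means less secretion.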
Numbers stand for hits; i = inactive; ? = inconclusive; nt = no result shown; [ ] = dose if it differs, or a comment. Unless noted, calls follow the shape of the dose curve; as a rule, active = well fitted curve in the direction sought with a large enough effect; inconclusive = small, poorly fitted or top-dose-only effect, or another doubt; inactive = no such curve, though single readings can be large; an effect the other way counts as inactive or inconclusive.

SMILES	DT40 TDP1 no CPT	RORgamma inh	ELG1 DNA repair	VP16 counter	TDP1 cell CPT	IL1B secr inh
CCc1ccc(NC(=O)c2nnn(Cc3cccc(C(F)(F)F)c3)c2N)cc1	i	nt	nt	nt	i	nt
CN(C)C(=O)c1ccc(NC(=O)Cn2nnnc2-c2ccccc2F)cc1	18µM	nt	nt	nt	15µM	nt
Cc1ccc(OC(C)C(=O)Nc2cc(C)on2)cc1 (stereo unspecified)	i	i	i	i	i	i
Cc1cccc(-n2c(C)cc(C(=O)C(=O)Nc3nncs3)c2C)c1	i	nt	nt	nt	i	nt
C[C@@H]1CN([C@H](C)CO)C(=O)c2c(c3ccccc3n2C)-c2ccccc2CO[C@@H]1CN(C)C(=O)Nc1ccccc1C(F)(F)F	i	nt	nt	nt	i	i
COc1ccc(C2c3ccc4ccccc4c3Oc3ncn(CCCN(C)C)c(=N)c32)cc1 (stereo unspecified)	4.6µM	10µM	?	?	12µM	-95
Cc1ccc2cc(/C=C3\N=C(c4ccccc4)OC3=O)c(N3CCOCC3)nc2c1	18.4µM	i	i	i	?	i
C/C=C/C(=O)OCC(=O)Nc1ccc(C)c(S(=O)(=O)N(C)C)c1	i	i	i	i	i	?
Nc1cc(Cl)cc2c1-c1ccc(Cl)cc1C2O (stereo unspecified)	?	nt	nt	nt	i	i
CC(C)(Oc1ccc(Cl)cc1)C(=O)Nc1ccc(-c2nc3ncccc3o2)cc1	18µM	nt	nt	nt	16µM	nt
CCNC(=O)c1ccc(NC(=O)N2CCCCc3ccccc32)cc1	?	nt	nt	nt	i	nt
COc1ccccc1C1c2ccc3ccccc3c2Oc2ncn(CCCO)c(=N)c21 (stereo unspecified)	23µM	i	i	i	23µM	-97
CC(C)(C)c1cc(C(=O)O)n(Cc2ccc(Cl)cc2Cl)n1	i	i	i	i	15µM	i
NNc1ncnc2sc3c(c12)CCC3	18µM	3.2µM	?	4µM	8.2µM	i
C/C(=C\c1cc2ccccc2o1)C1Nc2cccc3cccc(c23)N1	nt	nt	i	nt	nt	nt
COc1ccccc1CNC(=O)[C@H](C)NC(=O)C1CCN(C(=O)[C@@H]2CCCN2C(=O)OC(C)(C)C)CC1	i	i	i	i	i	i
CCCCCCNc1nc(-c2ccc(OC)cc2)c(CCC(=O)O)s1	i	?	i	16µM	i	i
COc1ccc(Cn2c(-c3ccc(C)cc3)c[n+]3ccccc23)cc1	0.92µM	i	?	18µM	1µM	i
O=C(N/N=C\c1ccc(Cl)s1)C1COc2ccccc2O1 (stereo unspecified)	9.2µM	0.63µM	?	0.89µM	?	i
CC(CN1CCCCC1)NC(=O)c1scnc1-c1ccccc1 (stereo unspecified)	i	nt	nt	nt	i	i
CC(=O)Nc1ccc2c(c1)C(=O)c1ccccc1C2=O	?	?	?	i	?	i
CCCCN(C)c1c(C)nc2ccc(C(=O)N3CCN(C(C)=O)CC3)cn12	?	nt	nt	nt	?	i
Nc1nc2c(nc(Br)n2C2OC(CO)C(O)C2O)c(=O)[nH]1 (stereo unspecified)	i	i	nt	i	i	nt
CC1(C)CC[C@]2(C(=O)O)CC[C@]3(C)C(=CCC4[C@@]5(C)CC[C@H](O)C(C)(C)C5CC[C@]43C)C2C1 (stereo partly specified)	i	6.3µM	i	i	i	i
CN(C)c1ccc(/C=N/N(CCC#N)C2=NS(=O)(=O)c3ccccc32)cc1	?	i	i	i	i	i
SMILES	DT40 TDP1 no CPT	RORgamma inh	ELG1 DNA repair	VP16 counter	TDP1 cell CPT	IL1B secr inh
Cc1ccc(-n2ncc3c(NNC(=O)c4ccco4)ncnc32)c(C)c1	i	11µM	i	?	i	i
COc1ccc(/C=C2\C(=O)ON=C2c2ccccc2)cc1OC	?	12.6µM	i	11.2µM	25.9µM	-98.5
CCCOC(=O)c1cccc(NC(=O)C(C)(C)C)c1	?	i	i	i[0.365 µM]	?	i
CC(=O)NCc1nc2ccccc2n1Cc1ccccc1C	i	i	i	i	i	i
COc1ccc2[nH]c(=O)c(CNc3ccc(C)cc3C)cc2c1	21µM	i	i	i	5.8µM	i
C=CCCCCCCCCc1nc(SCC(C)=O)n[nH]1	?	i	23µM	i	?	i
Cc1cc(C)nc(NC(=NCc2ccc3c(c2)OCO3)NC(=O)Nc2ccccc2)n1	4.61µM	i	nt	i	5.17µM	i
CC1CCC(NC(=O)CCS(=O)(=O)c2ccc3c(c2)NC(=O)C(C)S3)CC1 (stereo unspecified)	i	i	i	i	?	i
CCc1cc(=O)oc2c(CNCc3c(F)cccc3Cl)c(O)ccc12	i	i	?	i	18.4µM	i
Nc1n[nH]c(-c2cccc([N+](=O)[O-])c2)n1	i	i	i	i	i	i
